The campaign covered roughly 16,000 compounds. About 5,100 (32%) were called active. Not shown: some 25% with an inconclusive outcome. Calls come from the whole dose curve; as a rule, active = well fitted curve in the direction sought with a large enough effect; inconclusive = small, poorly fitted or top-dose-only effect, or effect the other way; inactive = no such curve, though single readings can be large or run the other way. The list shows a part of the results.
% is set by controls: 0 for no effect and ±100 for the full control effect.

In the experiment the target is Cytochrome P450 3A4 (Homo sapiens) (UniProt P08684). In words: Cytochrome panel assay with activity outcomes. Conditions: recombinant CYP, pro-luciferin dealkylation, luminescence, p450-cyp3a4; series mostly up to 57.1 µM; activity, negative = inhibition: at the top concentration.
Cytochrome P450 3A4 (Homo sapiens), sequence (P08684 whole entry, looked up): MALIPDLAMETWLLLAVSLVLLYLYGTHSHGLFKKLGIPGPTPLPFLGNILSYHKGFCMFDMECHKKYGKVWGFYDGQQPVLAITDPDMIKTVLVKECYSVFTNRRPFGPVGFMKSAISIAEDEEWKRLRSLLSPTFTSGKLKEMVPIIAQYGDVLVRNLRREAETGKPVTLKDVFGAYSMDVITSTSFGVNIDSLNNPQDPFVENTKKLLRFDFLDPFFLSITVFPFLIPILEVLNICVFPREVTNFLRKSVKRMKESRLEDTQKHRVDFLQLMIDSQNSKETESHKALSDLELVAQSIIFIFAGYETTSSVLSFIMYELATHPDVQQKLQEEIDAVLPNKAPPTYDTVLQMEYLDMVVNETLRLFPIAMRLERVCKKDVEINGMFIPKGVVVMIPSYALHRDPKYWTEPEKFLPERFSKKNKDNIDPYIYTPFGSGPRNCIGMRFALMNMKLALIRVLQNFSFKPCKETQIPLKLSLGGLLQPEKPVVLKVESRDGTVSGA
Turning to `O=C(CN(C(=O)CSc1nc2ccccc2o1)c1cccc(F)c1)NC1CCCCC1`, the AC50 (in general, the concentration giving half of the maximal activity seen) was 12600 nM (active).

With `COC(=O)Cn1c(C(=O)N2CCCC2)cc2c1C[C@H]1CN(C(=O)c3ccccc3)[C@@](Cc3ccc(F)cc3)(C(=O)OC)[C@@H]21`, the AC50 was 3160 nM (active).

Regarding `COC(=O)[C@@]1(Cc2ccc(F)cc2)[C@H]2c3cc(C(=O)N4CCCC4)n(Cc4ccccc4)c3C[C@H]2CN1C(=O)c1ccccc1`, the AC50 was 1000 nM (active).

Turning to `C[C@@H](C(=O)NCc1ccc(S(C)(=O)=O)cc1)[C@H]1C[C@]1(C)[C@H](NC(=O)OCc1ccccc1)c1ccccc1`, the AC50 was 3160 nM (active).

For `CN1CCN(CN2C(=O)C3C4C=CC(C3C2=O)C2C3C(=O)N(CN5CCN(C)CC5)C(=O)C3C42)CC1` (stereo unspecified), the “activity, negative = inhibition” value is -12.9% [at 11.4 µM] (inactive).

As to `CCCNC(=O)N1CCC(C(=O)c2ccc(F)cc2)CC1`, the activity, negative = inhibition was -0.769% [at 2.29 µM] (inactive).

Consider `Clc1ccccc1OCCCCN1CCCC1`, for which the “activity, negative = inhibition” value was -0.971% (inactive).

In the case of `COc1ccc(-n2c(=S)[nH]c3cc(C(=O)NCCCN4CCCC4=O)ccc3c2=O)cc1`, the “activity, negative = inhibition” value was -2.66% (inactive).

For `NC(=O)/C(=N\O)c1ccccc1`, the “activity, negative = inhibition” value was -20.2% (inactive).

For the compound `Cc1ccc2ccccc2c1CSc1nc(N)nc2c1ncn2CC(C)C`, the “activity, negative = inhibition” value was -24.4% [at 11.4 µM] (inactive).

Consider `Cc1cccc(CNc2ncncc2-c2cccnc2)c1`, for which the AC50 is 631 nM (active).

As for `Cc1ccccc1OCC(O)Cn1c2ccccc2c2ccccc21` (stereo unspecified), the AC50 is 12600 nM (active).

`O=C(c1ccc(F)cc1)C1CCN(C(=S)Nc2ccccc2)CC1`: the AC50 is 10000 nM (active).

In the case of `Cc1ccc2c(c1)-c1c(cnn1CC(=O)O)CO2`, the “activity, negative = inhibition” value was -4.22% (inactive).

With `CCCCCCN(CCCCCC)C(=O)Cc1c(-c2ccc(F)cc2)[nH]c2ccccc12`, the AC50 is 2510 nM (active).

`NC1=NC(=O)/C(=C/c2cccs2)S1`: the “activity, negative = inhibition” value is 10.4% (inactive).

On to `COC(=O)[C@@]1(Cc2ccc(F)cc2)[C@H]2c3cc(C(=O)N4CCCC4)n(CCCNc4ncc(C(F)(F)F)cc4Cl)c3C[C@H]2CN1C(=O)c1ccccc1`, for which the AC50 is 2510 nM (active).

For the compound `O=C(CC1(O)CCCCC1)OC1CCCC1`, the “activity, negative = inhibition” value is -11.8% [at 11.4 µM] (inactive).

`NS(=O)(=O)c1cc(C(=O)O)c(O)c2ccccc12`: the activity, negative = inhibition is -3.6% [at 11.4 µM] (inactive).

As to `CCCCc1nc(SCC(=O)Nc2ncccn2)n[nH]1`, the “activity, negative = inhibition” value was -1.67% (inactive).

`CCOC(=O)c1cnc(N(C)C)nc1SC(=N)N`: the activity, negative = inhibition is -4.2% [at 11.4 µM] (inactive).

For the compound `COc1ccccc1NC(=O)Cn1nnc(-c2ccccc2NC(=O)c2cc3ccccc3oc2=O)n1`, the AC50 was 3550 nM (active).

As for `Cc1ccc(OCC(O)Cn2c3ccccc3c3ccccc32)cc1` (stereo unspecified), the AC50 was 17800 nM (active).

For `N[C@@H](Cc1[nH]nc2ccccc12)C(=O)O`, the activity, negative = inhibition was -7.68% [at 11.4 µM] (inactive).

As for `C[C@@H](C(=O)NCc1ccc(S(C)(=O)=O)cc1)[C@@H]1C[C@@]1(C)[C@@H](NC(=O)OCc1ccccc1)c1ccccc1`, the AC50 was 1000 nM (active).

Consider `CN(Cc1ccco1)C(=O)C1CCC(=O)N1Cc1ccc(F)cc1` (stereo unspecified), for which the “activity, negative = inhibition” value is -13.7% (inactive).

As to `Cn1c(=O)c2[nH]c(CCCCc3nc4ccccc4[nH]3)nc2n(C)c1=O`, the activity, negative = inhibition was -19% [at 11.4 µM] (inactive).

As for `CN(C)C(=O)c1ccc(-c2cc(N(C)Cc3ccco3)ncn2)cc1`, the “activity, negative = inhibition” value is 25.6% (inactive).

With `O=C(O)Cc1cc(Cl)ccc1O`, the activity, negative = inhibition was -2.24% [at 11.4 µM] (inactive).

As to `COC(=O)[C@@]1(Cc2ccc(F)cc2)[C@H]2c3cc(C(=O)N(C)C)n(CCCNc4ccc(C(F)(F)F)cc4Cl)c3C[C@H]2CN1C(=O)c1ccccc1`, the AC50 was 1580 nM (active).

As to `COc1ccc(NS(=O)(=O)c2ccc(I)cc2)cc1N1CCN(C)CC1`, the “activity, negative = inhibition” value was -53% (inactive).

Turning to `CC(C)[C@H](CO)Nc1nc(Nc2ccc(C(=O)O)c(Cl)c2)c2ncn(C(C)C)c2n1`, the “activity, negative = inhibition” value was -24.8% (inactive).

With `Cc1nn(Cc2c(F)c(F)c(F)c(F)c2F)c(C)c1NC(=O)c1cccc(COc2ccc(Cl)cc2)c1`, the “activity, negative = inhibition” value is -20.6% [at 2.29 µM] (inactive).

For the compound `CCOc1cc(CN2CCN(c3ccc(C(C)=O)cc3)CC2)ccc1OC`, the “activity, negative = inhibition” value is 4.29% (inactive).

On to `CCCCCCN(CCCCCC)C(=O)Cc1c(-c2ccc(Cl)cc2)[nH]c2ccc(Cl)cc12`, for which the concentration at half-maximal activity (AC50) is 12600 nM (active).

Regarding `COC(=O)[C@@]1(Cc2ccc(F)cc2)[C@H]2c3cc(C(=O)N4CCCC4)n(Cc4ccc(OC(F)(F)F)cc4)c3C[C@H]2CN1C(=O)c1ccccc1`, the concentration at half-maximal activity (AC50) was 2510 nM (active).

`CC(=O)Nc1ccc(OCC(O)Cn2c3ccccc3c3ccccc32)c(C)c1` (stereo unspecified): the AC50 was 3980 nM (active).

As to `Cc1cccc(Cn2cnc3c(NS(C)(=O)=O)c(C)c(C)cc32)c1`, the AC50 was 2000 nM (active).

As to `Cc1cc(C)n(-c2nnc(C)n2/N=C/c2ccccc2OCc2ccccc2Cl)n1`, the half-maximal activity concentration (AC50) is 2240 nM (active).

Take `Cc1cccc(C)c1OCC(O)CNC(C)(C)C` (stereo unspecified): the “activity, negative = inhibition” value was -9.33% (inactive).

For `c1ccc(CNc2ncncc2-c2cccnc2)cc1`, the AC50 was 1260 nM (active).

With `C/C(=N\NC(=O)c1cccc(C)c1)c1cccc(NC(=O)c2ccco2)c1`, the activity, negative = inhibition was -7.23% [at 2.29 µM] (inactive).

Regarding `N#Cc1cc(N)ccc1Sc1ccc(Cl)cc1`, the AC50 was 5620 nM (active).

Turning to `COC(=O)[C@@]1(Cc2ccc(F)cc2)[C@H]2c3cc(C(=O)N4CCCC4)n(Cc4ccc(C)c(F)c4F)c3C[C@H]2CN1C(=O)c1ccccc1`, the AC50 was 2510 nM (active).

Take `COC(=O)C1(Cc2ccccc2)C2c3cc(C(=O)N4CCCC4)n(Cc4ccc(OC(F)(F)F)cc4)c3CC2CN1C(=O)c1ccccc1` (stereo unspecified): the AC50 is 3160 nM (active).

As for `CC/C(=N/Nc1ccccc1)c1cnnc(SC)n1`, the AC50 was 25100 nM (active).

Take `Cc1cc(C)cc(N2C(=O)CC(Sc3nnnn3-c3ccccc3)C2=O)c1` (stereo unspecified): the AC50 was 2000 nM (active).

As for `CN(C)c1ncc2nc(-c3ccccc3)c(=O)n(C)c2n1`, the “activity, negative = inhibition” value is -29.7% (inactive).

Turning to `CC(=O)NC1(c2ccc(F)cc2)CCN(C(=O)Nc2ccc(F)cc2F)CC1`, the “activity, negative = inhibition” value is -17.4% (inactive).

Take `Cc1ccc(NS(=O)(=O)c2ccc(OCC(=O)Nc3cccc([N+](=O)[O-])c3)c(C)c2)cc1`: the AC50 was 2000 nM (active).

In the case of `O=C(O)C[C@H]1OCC=C2C[N@@+]3([O-])CC[C@]45c6ccccc6N[C@@H]4[C@@H]1[C@H]2C[C@H]53`, the activity, negative = inhibition is -0.0687% [at 11.4 µM] (inactive).

Source of the values: PubChem BioAssay AID1851 (National Center for Advancing Translational Sciences (NCATS), 2009).
